From PubChem BioAssay (NCATS) come the findings set out here.

Results filed as inconclusive are left out. Unmarked numbers belong to inactive results. The call rests on the fitted dose curve; in most records, active means well fitted activation curve with a large enough effect; inconclusive means small, poorly fitted or top-dose-only effect; inactive means flat fitted curve, though single readings scatter.

A short description of the test: Primary redox qHTS assay for identification of artifact compounds. (AID 1845223).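 Further: 0% = DMSO and 100% = reference compound.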 The following applies: Amplex Red/HRP redox cycling with DTT, fluorescence; series mostly up to 53.8 µM; redox activity (% of DA3003): at the top concentration. The method in brief:
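Redox-cycling detection via DTT (250 uM final) oxidation coupled to Amplex Red (25 uM)/HRP (250 mU/mL) in HBSS. 15 min preincubation plus 30 min after DTT, room temperature. Ex/Em 525/598 nm; 4-parameter Hill fit against DMSO and 10 uM DA3003.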
In general terms: Quantitative high-throughput screening tests each substance at several concentrations.
In the case of `C=CC(C)(C)c1[nH]c2ccccc2c1C[C@@H]1NC(=O)[C@H](C)NC1=O`, the “redox activity (% of DA3003)” value was 17.4%.

Regarding `COc1ccc(NC(=O)C2C[C@H](C)CC[C@H]2C(C)C)cc1` (some centres undefined), the “redox activity (% of DA3003)” value is -1.67%.

On to `COCCCNC(=O)c1ccc(Cn2c(=O)c3ccccc3n(Cc3ccc(C(C)C)cc3)c2=O)cc1`, for which the “redox activity (% of DA3003)” value is -0.739%. The same measure for `Cc1nc2ccc(-n3ncc(C(=O)c4cc5ccccc5[nH]4)c3N)cc2[nH]1`: 10.2%; for `N#Cc1ccc(COc2ccc(-c3cccc4nc(NC(=O)C5CC5)nn34)cc2)cn1`: -5.71%. The same measure for `C=C1CC(=O)C2OC2(C)CC2OC(=O)C(=C)C2C(O)C1OC(=O)/C(C)=C\C` (centres undefined): -2.1%; for `Cc1cc(C)nc(SCC(=O)Nc2ncc(Cc3cccc4ccccc34)s2)n1`: -5.55%. The same measure for `COc1ccc(CN2CCN(CCCSc3cc(C(C)(C)C)c(O)c(C(C)(C)C)c3)CC2)c(OC)c1OC`: 6.4% [at 11.5 µM]; for `CCOC(=O)C1(CCOc2ccccc2)CCN(Cc2ccc(O)c(Cl)c2)CC1`: 5.72%. Consider `COc1cc(C(C)=O)c(OC)c2c1OC(C)(C)C=C2`, for which the “redox activity (% of DA3003)” value is -3.1%.

As for `Cn1ncc(Cl)c1-c1cc(C(=O)N[C@H](CN)Cc2ccc(F)c(F)c2)sc1Cl`, the “redox activity (% of DA3003)” value was 2.51%. As to `C=C(CCC1C(C)(O)CCC2C(C)(C)C(O)CCC12C)C(O)CO` (centres undefined), the “redox activity (% of DA3003)” value was -3.7%.

As for `C=C1CC[C@H]2C(=C)CC[C@H]3C(=C)C(=O)O[C@@H]3[C@@H]12`, the “redox activity (% of DA3003)” value was 4.53%.

On to `C=C1C(=O)OC2/C=C(\COC(C)=O)CC/C=C(\C=O)CC(OC(=O)C(C)CC)C12` (centres undefined), for which the “redox activity (% of DA3003)” value was 8.4% [at 25.6 µM]. The value for `C=C[C@]1(C)C[C@H](O)[C@H]2C(=C)C(=O)O[C@@H]2[C@H]1C(=C)CO` was -0.429%; that for `Cc1ccc(NC(=O)N2CCN(c3nc(N)nc4sc(-c5cccnc5)nc34)CC2)cc1` was 13.6%; that for `C/C=C(/C=C(C)/C=C/C=C/C=C(\C)C(=O)C12OC1C(O)(CCO)NC2=O)C(=O)OC` (centres undefined) was 6.43% [at 25.6 µM].

In the case of `Nc1cccc(CNC(=O)c2ccc(Oc3ccc(OCc4cccc(F)c4)cc3)nc2)c1`, the “redox activity (% of DA3003)” value was 2.1%. With `Cc1nc2c(C(F)(F)F)cccc2nc1-c1ccc(-c2cccc(S(C)(=O)=O)c2)cc1`, the “redox activity (% of DA3003)” value is -0.162%. The value for `NC(N)=N/N=C/c1ccccc1Cl` was -1.34%. Consider `C=C(C)Cn1c(SCC(=O)c2cccs2)nc2sc3c(c2c1=O)CCCC3`, for which the “redox activity (% of DA3003)” value was -7.3%. The same measure for `CC(=O)O[C@@H]1CC[C@@]2(C)C(CC[C@]3(C)C2[C@H](O)C=C2[C@H]4[C@@H](C)[C@H](C)CC[C@]4(C)CC[C@]23C)[C@@]1(C)C(=O)O` (some centres undefined): -1.76% [at 25.6 µM]; for `CCS(=O)c1nc(-c2cccc(OCc3ccccc3)c2)cc(C(F)(F)F)n1` (centres undefined): 6.38%. `O=C(O)C1=CO[C@@H](O[C@@H]2O[C@H](CO)[C@@H](O)[C@H](O)[C@H]2O)[C@@H]2C(CO)=CC[C@H]12`: the “redox activity (% of DA3003)” value was -0.663%.

On to `C=CC(=O)N1CCCN(c2cc(NCCC(=O)O)nc(-c3ccccn3)n2)CC1`, for which the “redox activity (% of DA3003)” value is 2.4%. The same measure for `Cc1ccc(C2(C(=O)N3CCC(n4nc(-c5ccccc5)oc4=O)CC3)CC2)cc1`: 9.78%; for `C=C1CC2OC(=O)C(=C)C2C(OC(=O)/C(C)=C\C)CC2(C)OC1=CC2=O` (centres undefined): -6.01%.

As to `C=C1C(=O)OC2CC(C)C(CCC(C)=O)=CCC12` (centres undefined), the “redox activity (% of DA3003)” value was -0.821%.

For `Fc1ccc(-c2cncc(CN3CCN(c4cccc5c4OCCO5)CC3)c2)cc1`, the “redox activity (% of DA3003)” value was 9.6%. On to `CC(=O)c1ccc2c(c1)[C@H](NC(=O)c1ccc(F)c(Cl)c1)[C@H](O)C(C)(C)O2`, for which the “redox activity (% of DA3003)” value was -0.854%.

Turning to `CC(=O)OC[C@]12[C@H](OC(C)=O)[C@H](OC(=O)c3ccccc3)[C@@H]3[C@@H](OC(C)=O)[C@]1(OC3(C)C)[C@H](C)C[C@H](OC(C)=O)[C@@H]2OC(=O)c1ccccc1`, the “redox activity (% of DA3003)” value was 26.5% [at 25.6 µM].

Take `COc1ccc2c(NC(=O)Nc3cccc(C(F)(F)F)n3)ccnc2c1`: the “redox activity (% of DA3003)” value was -11.4%. `CC(C)c1cc(-c2ccc(F)c3ccccc23)nc(N)n1`: the “redox activity (% of DA3003)” value was -1.98%. The same measure for `COc1c(C(O)CC(C)C)ccc2c1C(=O)OCc1cc(C)cc(O)c1O2` (centres undefined): -3.82%; for `CC(=O)NC[C@H]1CN(c2ccc(N3CCSCC3)c(F)c2)C(=O)O1`: 0.0893%. Turning to `C=C(C)C(=O)O[C@H]1C[C@@](C)(O)C2(O)CCC(C)(/C=C3/OC(=O)C(COC)=C31)O2` (some centres undefined), the “redox activity (% of DA3003)” value was -8.04%. Consider `Cc1ccc(C(C)C)c(O[C@@H]2O[C@H](CO)[C@@H](O)[C@H](O)[C@H]2O)c1`, for which the “redox activity (% of DA3003)” value is -18.4%. In the case of `C[C@H](CN(C)C)Oc1nc(Nc2cc3cccc(Cl)c3cn2)cnc1C#N`, the “redox activity (% of DA3003)” value was -9.39%.

Turning to `CCCCCCCCC(=O)N[C@H](CN1CCCC1)[C@H](O)c1ccc2c(c1)OCCO2`, the “redox activity (% of DA3003)” value was -0.733%.
